From the supplement of paper PMC8728848
About 410 targets per protein were measured; listed, in parts, are those with the strongest signals and a random draw of the rest.

What was measured:
Assay in all cases: glycan array binding signal (z-score within array); higher = stronger binding
Conditions in all cases: glycan notation: IUPAC condensed, linker removed
[1] = molecular target: Fuc(a1-2)Gal(b1-3)GlcNAc(b1-2)Man(a1-3)[Fuc(a1-2)Gal(b1-3)GlcNAc(b1-2)Man(a1-6)]Man(b1-4)GlcNAc(b1-4)GlcNAc
Summary of the method: (§1)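 From the Consortium for Functional Glycomics database, 3228 arrays were curated, keeping only those whose protein sequence was available. Binding is given as a within-array Z-score averaged across arrays sharing a protein sequence and across linkers. Negative Z-scores can be read as non-binding.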

Fuc(a1-2)Gal(b1-4)Glc6S = molecular target: Fuc(a1-2)Gal(b1-4)Glc6S
Summary of the method: as §1

Fuc(a1-2)Gal(b1-4)GlcNAc = molecular target: Fuc(a1-2)Gal(b1-4)GlcNAc
Summary of the method: as §1

[2] = molecular target: Fuc(a1-2)Gal(b1-4)GlcNAc6S
Summary of the method: as §1

[3] = molecular target: Fuc(a1-2)Gal(b1-4)[Fuc(a1-3)]GlcNAc
Summary of the method: as §1

[4] = molecular target: Fuc(a1-2)Gal(b1-4)[Fuc(a1-3)]GlcNAc(b1-3)Gal(b1-4)[Fuc(a1-3)]GlcNAc
Summary of the method: as §1

[5] = molecular target: Fuc(a1-2)Gal(b1-4)[Fuc(a1-3)]GlcNAc(b1-3)Gal(b1-4)[Fuc(a1-3)]GlcNAc(b1-3)Gal(b1-4)[Fuc(a1-3)]GlcNAc
Summary of the method: as §1

Fuc(a1-2)Gal6S(b1-4)Glc = molecular target: Fuc(a1-2)Gal6S(b1-4)Glc
Summary of the method: as §1

[6] = molecular target: Fuc(a1-2)[Gal(a1-3)]Gal(b1-4)Glc
Summary of the method: as §1

[7] = molecular target: Fuc(a1-2)[GalNAc(a1-3)]Gal
Summary of the method: as §1

[8] = molecular target: Fuc(a1-2)[GalNAc(a1-3)]Gal(b1-3)GlcNAc(b1-2)Man(a1-3)[Fuc(a1-2)[GalNAc(a1-3)]Gal(b1-3)GlcNAc(b1-2)Man(a1-6)]Man(b1-4)GlcNAc(b1-4)GlcNAc
Summary of the method: as §1

Fuc(a1-3)GlcNAc = molecular target: Fuc(a1-3)GlcNAc
Summary of the method: as §1

[9] = molecular target: Fuc(a1-3)[Gal3S(b1-4)]GlcNAc
Summary of the method: as §1

Fuc(a1-4)GlcNAc = molecular target: Fuc(a1-4)GlcNAc
Summary of the method: as §1

Gal(a1-3)Gal(b1-3)GlcNAc = molecular target: Gal(a1-3)Gal(b1-3)GlcNAc
Summary of the method: as §1

[10] = molecular target: Gal(a1-3)Gal(b1-4)[Fuc(a1-3)]GlcNAc(b1-2)Man(a1-3)[Gal(a1-3)Gal(b1-4)[Fuc(a1-3)]GlcNAc(b1-2)Man(a1-6)]Man(b1-4)GlcNAc(b1-4)GlcNAc
Summary of the method: as §1

[11] = molecular target: Gal(a1-3)[Gal(a1-4)]Gal(b1-4)GlcNAc
Summary of the method: as §1

Gal(a1-4)GlcNAc = molecular target: Gal(a1-4)GlcNAc
Summary of the method: as §1

Gal(b1-3)GalNAc = molecular target: Gal(b1-3)GalNAc
Summary of the method: as §1

Gal(b1-4)Glc = molecular target: Gal(b1-4)Glc
Summary of the method: as §1

[12] = molecular target: Gal(b1-4)GlcNAc(b1-2)[Gal(b1-4)GlcNAc(b1-6)]Man(a1-6)[Gal(b1-4)GlcNAc(b1-2)Man(a1-3)]Man(b1-4)GlcNAc(b1-4)GlcNAc
Summary of the method: as §1

[13] = molecular target: Gal(b1-4)GlcNAc(b1-3)Gal(b1-4)Glc
Summary of the method: as §1

[14] = molecular target: Gal(b1-4)GlcNAc(b1-3)GalNAc
Summary of the method: as §1

[15] = molecular target: Gal(b1-4)GlcNAc(b1-3)[Gal(b1-4)GlcNAc(b1-6)]GalNAc
Summary of the method: as §1

Gal3S(b1-3)GalNAc = molecular target: Gal3S(b1-3)GalNAc
Summary of the method: as §1

[16] = molecular target: Gal3S(b1-4)[Fuc(a1-3)]Glc
Summary of the method: as §1

Gal3S6S(b1-4)GlcNAc6S = molecular target: Gal3S6S(b1-4)GlcNAc6S
Summary of the method: as §1

Gal6S(b1-3)GlcNAc6S = molecular target: Gal6S(b1-3)GlcNAc6S
Summary of the method: as §1

GalNAc(a1-3)Gal = molecular target: GalNAc(a1-3)Gal
Summary of the method: as §1

[17] = molecular target: GalNAc(a1-3)GalNAc(a1-3)Gal(a1-4)Gal(b1-4)GlcNAc
Summary of the method: as §1

[18] = molecular target: GalNAc(a1-3)GalNAc(b1-3)Gal(a1-4)Gal(b1-4)GlcNAc
Summary of the method: as §1

GlcA(b1-3)GlcNAc = molecular target: GlcA(b1-3)GlcNAc
Summary of the method: as §1

[19] = molecular target: GlcNAc(a1-4)Gal(b1-3)GlcNAc
Summary of the method: as §1

[20] = molecular target: GlcNAc(a1-4)Gal(b1-4)GalNAc
Summary of the method: as §1

Kdn(a2-3)Gal(b1-4)GlcNAc = molecular target: Kdn(a2-3)Gal(b1-4)GlcNAc
Summary of the method: as §1

[21] = molecular target: Man(a1-2)Man(a1-6)[Man(a1-3)]Man(a1-6)[Man(a1-2)Man(a1-2)Man(a1-3)]Man(b1-4)GlcNAc(b1-4)GlcNAc
Summary of the method: as §1

[22] = molecular target: Neu5Ac(a2-3)Gal(b1-3)GalNAc
Summary of the method: as §1

[23] = molecular target: Neu5Ac(a2-3)Gal(b1-3)GalNAc(b1-4)[Neu5Ac(a2-8)Neu5Ac(a2-3)]Gal(b1-4)Glc
Summary of the method: as §1

[24] = molecular target: Neu5Ac(a2-6)Gal(b1-3)GlcNAc(b1-3)[Gal(b1-4)GlcNAc(b1-6)]Gal(b1-4)Glc
Summary of the method: as §1

Neu5Ac(a2-6)GalNAc = molecular target: Neu5Ac(a2-6)GalNAc
Summary of the method: as §1

[25] = molecular target: Neu5Ac(b2-6)Gal(b1-4)GlcNAc
Summary of the method: as §1

B1: AFL (Aspergillus fumigatus), Q4WW81 (protein)
chain: STPGAQQVLFRTGIAAVNLTNHLRVYFQDVYGSIRESLYEGSWANGTEKNVIGNAKLGSPVAATSKELKHIRVYTLTEGNTLQEFAYDSGTGWYNGGLGGAKFQVAPYSRIAAVFLAGTDALQLRIYAQKPDNTIQEYMWNGDGWKEGTNLGGALPGTGIGATSFRYTDYNGPSIRIWFQTDDLKLVQRAYDPHKGWYPDLVTIFDRAPPRTAIAATSFGAGNSSIYMRIYFVNSDNTIWQVCWDHGKGYHDKGTITPVIQGSEVAIISWGSFANNGPDLRLYFQNGTYISAVSEWVWNRAHGSQLGRSALPPA
glycan array binding signal (z-score) [1]: -0.22 | glycan array binding signal (z-score) (Fuc(a1-2)Gal(b1-4)Glc6S): 3.64 | glycan array binding signal (z-score) (Fuc(a1-2)Gal(b1-4)GlcNAc): 2.94 | glycan array binding signal (z-score) [2]: 3.17 | glycan array binding signal (z-score) [3]: 4.58 | glycan array binding signal (z-score) [4]: 3.88 | glycan array binding signal (z-score) [5]: 4.31 | glycan array binding signal (z-score) (Fuc(a1-2)Gal6S(b1-4)Glc): 3.41 | glycan array binding signal (z-score) [6]: -0.359 | glycan array binding signal (z-score) [7]: 1.73 | glycan array binding signal (z-score) [8]: -0.374 | glycan array binding signal (z-score) (Fuc(a1-3)GlcNAc): 3.8 | glycan array binding signal (z-score) [9]: 0.994 | glycan array binding signal (z-score) (Fuc(a1-4)GlcNAc): 3.56 | glycan array binding signal (z-score) (Gal(a1-3)Gal(b1-3)GlcNAc): -0.384 | glycan array binding signal (z-score) [10]: -0.087 | glycan array binding signal (z-score) [11]: -0.382 | glycan array binding signal (z-score) (Gal(a1-4)GlcNAc): -0.385 | glycan array binding signal (z-score) (Gal(b1-3)GalNAc): -0.383 | glycan array binding signal (z-score) (Gal(b1-4)Glc): -0.383 | glycan array binding signal (z-score) [12]: -0.356 | glycan array binding signal (z-score) [13]: -0.386 | glycan array binding signal (z-score) [14]: -0.386 | glycan array binding signal (z-score) [15]: -0.382 | glycan array binding signal (z-score) (Gal3S(b1-3)GalNAc): -0.387 | glycan array binding signal (z-score) [16]: 0.328 | glycan array binding signal (z-score) (Gal3S6S(b1-4)GlcNAc6S): -0.381 | glycan array binding signal (z-score) (Gal6S(b1-3)GlcNAc6S): -0.385 | glycan array binding signal (z-score) (GalNAc(a1-3)Gal): -0.386 | glycan array binding signal (z-score) [17]: -0.4 | glycan array binding signal (z-score) [18]: -0.377 | glycan array binding signal (z-score) (GlcA(b1-3)GlcNAc): -0.361 | glycan array binding signal (z-score) [19]: -0.377 | glycan array binding signal (z-score) [20]: -0.384 | glycan array binding signal (z-score) (Kdn(a2-3)Gal(b1-4)GlcNAc): -0.381 | glycan array binding signal (z-score) [21]: -0.376 | glycan array binding signal (z-score) [22]: -0.385 | glycan array binding signal (z-score) [23]: -0.382 | glycan array binding signal (z-score) [24]: -0.383 | glycan array binding signal (z-score) (Neu5Ac(a2-6)GalNAc): -0.383 | glycan array binding signal (z-score) [25]: -0.388
